Measured values taken from PubChem BioAssay (Tox21).
Inconclusive results are not listed. Where a call stands in place of a potency, no number is given. Activity calls are given as the source filed them. Calls come from the whole dose curve; as a rule, active = well fitted cell-killing curve with a large enough effect in the repeat runs; inconclusive = weak or mixed curves, or effect the other way; inactive = flat fitted curve, though single readings scatter.

Test: qHTS assay to identify small molecule agonists of the androgen receptor (AR) signaling pathway in the presence of an antagonist - cell viability counter screen (AID 1259379); note: nearly all actives have a fitted effect of over 25% in size
Conditions: MDA-kb2 viability, CellTiter-Fluor, 16 h; series mostly up to 92.4 µM
Text: National Center for Advancing Translational Sciences [NCATS]
NIH Chemical Genomics Center [NCGC]
U.S. Environmental Protection Agency [EPA]
National Institutes of Environmental Health Sciences [NIEHS]
National Toxicology Program [NTP]
U.S. Food and Drug Administration [FDA]
Androgen receptor (AR) is an important member of nuclear receptor family. Its signaling plays a critical role in AR-dependent prostate cancer and other androgen related diseases. Considerable attention has been given in the past decades to develop methods to study and screen for the environmental chemicals that have the potential to interfere with metabolic homeostasis, reproduction, developmental and behavioral functions. Therefore AR binding assay for screening against androgen agonists and antagonists can be used to identify potential endocrine disruptors.
MDA-kb2 cells (from ATCC, deposited by Wilson et al.) are human breast carcinoma cells that were stably transfected with a luciferase reporter gene under control of the MMTV promoter that contains response elements for both androgen receptor (AR) and glucocorticoid receptor (GR). This particular screening for measuring luciferase reporter gene activity using MDA-kb2 cells against Tox21 10K library compounds is a confirmation study on agonist mode screening in the presence of AR-antagonist compound (Nilutamide) at 3.0uM final concentration. The cytotoxicity of the compounds was tested in parallel by measuring the cell viability using CellTiter-Fluor assay system (Promega, Madison, WI) in the same wells.
Tox21 Assay Protocol Summary:
MDA-kb2 cells (cells cultured without CO2) were dispensed at 3,000 cells/well in 4uL of culture medium into white wall/solid-bottom 1536-well plates (Corning Life Sciences, Corning, NY) using a Multidrop Combi (Thermo Fisher Scientific Inc., Waltham, MA) dispenser. The assay plates were incubated at 37C and 0% CO2 for 5hr. One uL of 3.0uM (final concentration) Nilutamide or assay buffer was added using two separate tips of Flying Reagent Dispenser (FRD, Aurora Discovery, San Diego, CA). Then 23nL of compounds dissolved in DMSO at 15 concentrations and positive controls were transferred to the assay plates using a Pintool station (Wako, San Diego, CA). The assay plates were incubated at 37C and 0% CO2 for 16 hr. After 15hr incubation at 37C, 1uL/well CellTiter-Fluor reagent (Promega Corporation) was added to each well of the assay plates using FRD. After 1hr incubation at 37C and 0% CO2, the fluorescence signal was measured using a ViewLux plate reader (PerkinElmer, Shelton, CT).
Potency is the fitted concentration of half-maximal effect.

| Structure (SMILES) | Potency | activity change, negative = cytotoxicity |
| --- | --- | --- |
| COC(=O)C(C)=O | inactive |  |
| CCOC(=O)CC(C)C | inactive |  |
| SC1CCCC1 | inactive |  |
| COc1cc(C(C)(C)C)c(O)c(C(C)(C)C)c1 | inactive |  |
| O=C1Nc2cc(Cl)ccc2Oc2ccccc21 | inactive |  |
| O=C(O)Cc1sc(-c2ccccc2)nc1-c1ccc(Cl)cc1 | inactive |  |
| CCN(CC)CCNC(C(=O)OCCC(C)C)c1ccccc1 (stereo not given) | inactive |  |
| Oc1ccc2c(c1)OCO2 | inactive |  |
| CN(C)CC[C@@H](c1ccc(Br)cc1)c1ccccn1 | inactive |  |
| Cn1c(NCCN(CCO)CCCc2ccc([N+](=O)[O-])cc2)cc(=O)n(C)c1=O | inactive |  |
| COC(Cc1ccccc1)OC | inactive |  |
| O=S1(=O)c2cccc3cccc(c23)N1CCCN1CCN(c2ccc(F)cc2)CC1 | inactive |  |
| CCCCCCCCN(C)C | inactive |  |
| Nc1cnn([C@@H]2O[C@H](CO)[C@@H](O)[C@H]2O)c(=O)n1 | inactive |  |
| Cc1ccccn1 | inactive |  |
| CCCCOC(=O)c1ccccc1C(=O)OCC(CC)CCCC (stereo not given) | inactive |  |
| O=C(C(=O)c1ccc(Br)cc1)c1ccc(Br)cc1 |  | 0.135% [at 19 µM] (inactive) |
| CC(=O)[C@@]1(O)CC[C@H]2[C@@H]3C[C@H](C)C4=CC(=O)CC[C@]4(C)[C@H]3CC[C@@]21C | inactive |  |
| CC(C)CCCCCCOC(=O)c1ccc(C(=O)OCCCCCCC(C)C)c(C(=O)OCCCCCCC(C)C)c1 | inactive |  |
| COc1ccc2[nH]c(S(=O)Cc3ncc(C)c(OC)c3C)nc2n1 (stereo not given) | inactive |  |

| Structure (SMILES) | Potency | activity change, negative = cytotoxicity |
| --- | --- | --- |
| Nc1ccc(C(=O)N2CC3CC(CN(Cc4ccccc4)C3)C2)cc1 | inactive |  |
| Oc1ccc(Cc2ccccc2)cc1 | inactive |  |
| CCCCCC(CO)CCC (stereo not given) | inactive |  |
| CN1CCC(=C2c3ccccc3C=Cc3ccccc32)CC1 | inactive |  |
| CC(C)NCC(O)c1cc(O)cc(O)c1 (stereo not given) | inactive |  |
| CC(C)c1ccc2c(C(C)C)cc(C(C)C)c(S(=O)(=O)O)c2c1 | inactive |  |
| OCC1CC2CC1C1CCC(CO)C21 (stereo not given) | inactive |  |
| CCCCCCCCC(CO)CCCCCC (stereo not given) | inactive |  |
| CCCCCc1ccc(N)cc1 | inactive |  |
| Cl/C(=C\n1cncn1)c1ccc(Cl)cc1Cl | inactive |  |
| C[C@H](CCC(=O)O)[C@H]1CC[C@H]2[C@@H]3[C@H](O)C[C@@H]4C[C@H](O)CC[C@]4(C)[C@H]3CC[C@]12C | inactive |  |
| C=CCCCCCC | inactive |  |
| CCCCCCc1ccc(N)cc1 | inactive |  |
| CCCC(=O)OCC | inactive |  |
| c1ccc(CNCc2ccccc2)cc1 | inactive |  |
| CN(c1nccc(=O)[nH]1)C1CCN(c2nc3ccccc3n2Cc2ccc(F)cc2)CC1 | inactive |  |
| COC(=O)CSc1cc(N=c2sc(=O)n3n2CCCC3)c(F)cc1Cl | inactive |  |
| CN(C)CC/C=C1\c2ccccc2COc2ccccc21 | inactive |  |
| CC(C)(C)c1cc(O)c(C(C)(C)C)cc1O | 54.5 µM (active) |  |
| O=C1CCCCCO1 | inactive |  |
